For some of these results: Measured potencies and affinities stand elsewhere.
Legend:
Set-up in all cases: scale not given: direction of the effect not stated beside the values
[1] = target: Protein translocase subunit SecA (Escherichia coli (strain K12)) (UniProt P10408); experiment: Assay to Identify E. coli SecA ATPase Inhibitors; assay type: functional; settings: 30 µM
[2] = target: T1, Ubiquitin-activating enzyme e1, putative (Leishmania donovani (strain BPK282A1)) (UniProt E9BSI1); experiment: Leishmania donovani Ubiquitin Activating Enzyme (LdE1); assay type: functional; settings: 30 µM
T1 sequence (whole entry): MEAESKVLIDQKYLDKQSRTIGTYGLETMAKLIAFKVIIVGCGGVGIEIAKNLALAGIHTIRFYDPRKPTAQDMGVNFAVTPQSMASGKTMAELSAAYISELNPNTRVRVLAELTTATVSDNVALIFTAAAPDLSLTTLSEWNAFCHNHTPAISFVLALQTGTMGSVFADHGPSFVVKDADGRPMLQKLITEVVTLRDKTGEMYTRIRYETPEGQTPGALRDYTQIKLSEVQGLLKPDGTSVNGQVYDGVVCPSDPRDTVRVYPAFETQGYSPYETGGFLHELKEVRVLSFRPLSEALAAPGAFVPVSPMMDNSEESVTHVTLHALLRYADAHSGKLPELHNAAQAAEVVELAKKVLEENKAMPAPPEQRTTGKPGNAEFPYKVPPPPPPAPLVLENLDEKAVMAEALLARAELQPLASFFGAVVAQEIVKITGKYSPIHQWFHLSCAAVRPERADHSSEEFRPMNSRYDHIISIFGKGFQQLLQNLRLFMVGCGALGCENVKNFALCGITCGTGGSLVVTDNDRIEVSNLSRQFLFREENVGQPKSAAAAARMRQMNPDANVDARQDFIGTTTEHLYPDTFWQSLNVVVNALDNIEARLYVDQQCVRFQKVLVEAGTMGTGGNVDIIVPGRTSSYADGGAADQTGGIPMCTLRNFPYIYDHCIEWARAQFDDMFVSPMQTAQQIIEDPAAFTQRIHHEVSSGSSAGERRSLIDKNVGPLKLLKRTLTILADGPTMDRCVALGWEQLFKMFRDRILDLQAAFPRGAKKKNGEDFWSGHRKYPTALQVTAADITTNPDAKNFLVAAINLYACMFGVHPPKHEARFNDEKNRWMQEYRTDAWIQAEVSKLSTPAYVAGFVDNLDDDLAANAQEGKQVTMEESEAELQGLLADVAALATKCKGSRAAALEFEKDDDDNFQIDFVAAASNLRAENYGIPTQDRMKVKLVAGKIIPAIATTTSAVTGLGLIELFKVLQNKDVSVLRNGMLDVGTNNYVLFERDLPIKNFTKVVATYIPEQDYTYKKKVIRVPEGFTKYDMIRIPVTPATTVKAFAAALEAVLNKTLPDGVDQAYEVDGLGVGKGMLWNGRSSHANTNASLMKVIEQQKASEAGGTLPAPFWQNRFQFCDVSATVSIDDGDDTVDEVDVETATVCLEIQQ

[3] = target: AMP-activated protein kinase, AMPK (Homo sapiens) (UniProt P54646+O43741+P54619+Q9UGJ0+Q9Y478+Q13131+Q9UGI9); experiment: AMP-dependent Kinase enzyme assay. An in vitro enzyme assay that detects ADP turnover that is directly proportional to AMPK activity. This uses naive AMPK that is activated during the assay with MK-8722; assay type: functional; settings: 30 µM
[4] = target: Sialic acid-binding Ig-like lectin 9 (Homo sapiens) (UniProt Q9Y336); experiment: Hs-Siglec9 ALPHAscreen SOP 20170721; settings: 10 µM
Sequence of Sialic acid-binding Ig-like lectin 9 (Homo sapiens) (Q9Y336 whole entry): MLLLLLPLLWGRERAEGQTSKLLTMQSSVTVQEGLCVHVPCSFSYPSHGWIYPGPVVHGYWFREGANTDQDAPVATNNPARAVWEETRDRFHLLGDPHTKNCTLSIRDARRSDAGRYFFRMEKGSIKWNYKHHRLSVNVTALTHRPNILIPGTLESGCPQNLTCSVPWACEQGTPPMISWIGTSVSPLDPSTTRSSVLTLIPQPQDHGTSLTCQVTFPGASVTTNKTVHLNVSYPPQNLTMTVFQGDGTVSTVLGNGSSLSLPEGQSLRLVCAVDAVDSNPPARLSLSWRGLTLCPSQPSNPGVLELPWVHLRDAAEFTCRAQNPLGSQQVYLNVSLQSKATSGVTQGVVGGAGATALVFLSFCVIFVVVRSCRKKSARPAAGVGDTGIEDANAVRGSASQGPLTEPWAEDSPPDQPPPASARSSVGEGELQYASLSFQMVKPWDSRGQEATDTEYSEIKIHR

Trypanosoma cruzi = experiment: Trypanosoma cruzi phosphomannomutase and mannose-1-phosphate guanylyltransferase assay; assay type: functional; settings: 10 µM
[5] = target: T2, Arginase-2, mitochondrial (Homo sapiens) (UniProt P78540); experiment: in vitro enzyme assay to detect the production of urea directly proportional to the activity of Arginase II; assay type: functional; settings: 33.3 µM; further: in the data most compounds retested in dose-response had high values
T2 sequence (whole entry): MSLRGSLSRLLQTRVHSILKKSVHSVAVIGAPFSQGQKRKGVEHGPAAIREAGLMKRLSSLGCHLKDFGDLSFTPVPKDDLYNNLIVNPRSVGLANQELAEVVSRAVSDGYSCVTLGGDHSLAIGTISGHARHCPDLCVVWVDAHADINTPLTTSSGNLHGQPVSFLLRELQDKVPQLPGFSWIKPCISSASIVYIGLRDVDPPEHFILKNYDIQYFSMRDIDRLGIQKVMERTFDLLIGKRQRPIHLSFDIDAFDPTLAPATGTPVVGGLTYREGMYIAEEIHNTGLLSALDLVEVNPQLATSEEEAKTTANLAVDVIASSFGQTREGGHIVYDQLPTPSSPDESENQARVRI

[6] = target: T3, Proteasome subunit beta (Trypanosoma cruzi) (UniProt O96673); experiment: Trypanosoma cruzi proteasome chymotrypsin-like activity (TcProtChymo) assay.; further: in the data most compounds retested in dose-response had high values; assay type: functional; settings: 9.37 µM
T3 sequence (whole entry): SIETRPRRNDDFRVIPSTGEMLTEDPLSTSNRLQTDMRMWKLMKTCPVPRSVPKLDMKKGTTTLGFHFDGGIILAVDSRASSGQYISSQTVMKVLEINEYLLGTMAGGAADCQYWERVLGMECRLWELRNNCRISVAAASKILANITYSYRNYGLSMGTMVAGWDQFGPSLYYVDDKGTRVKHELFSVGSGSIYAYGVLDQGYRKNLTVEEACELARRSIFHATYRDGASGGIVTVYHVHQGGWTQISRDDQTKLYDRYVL

Homo sapiens = organism: Homo sapiens; experiment: To identify inhibition of the IFN signalling (Jak-Stat) pathway via expression of an eGFP reporter gene under the control of an IFN-stimulated response element (ISRE) containing MxA promoter.; assay type: functional; settings: 30 µM
[7] = target: T4, Tyrosyl-tRNA synthetase, putative (Trypanosoma cruzi (strain CL Brener)) (UniProt Q4DSP6); experiment: Trypanosoma cruzi tyrosyl tRNA synthetase (TcYRS) _High Tyrosine SOP; assay type: functional; settings: 30 µM; further: in the data most compounds retested in dose-response had high values
T4 sequence (whole entry): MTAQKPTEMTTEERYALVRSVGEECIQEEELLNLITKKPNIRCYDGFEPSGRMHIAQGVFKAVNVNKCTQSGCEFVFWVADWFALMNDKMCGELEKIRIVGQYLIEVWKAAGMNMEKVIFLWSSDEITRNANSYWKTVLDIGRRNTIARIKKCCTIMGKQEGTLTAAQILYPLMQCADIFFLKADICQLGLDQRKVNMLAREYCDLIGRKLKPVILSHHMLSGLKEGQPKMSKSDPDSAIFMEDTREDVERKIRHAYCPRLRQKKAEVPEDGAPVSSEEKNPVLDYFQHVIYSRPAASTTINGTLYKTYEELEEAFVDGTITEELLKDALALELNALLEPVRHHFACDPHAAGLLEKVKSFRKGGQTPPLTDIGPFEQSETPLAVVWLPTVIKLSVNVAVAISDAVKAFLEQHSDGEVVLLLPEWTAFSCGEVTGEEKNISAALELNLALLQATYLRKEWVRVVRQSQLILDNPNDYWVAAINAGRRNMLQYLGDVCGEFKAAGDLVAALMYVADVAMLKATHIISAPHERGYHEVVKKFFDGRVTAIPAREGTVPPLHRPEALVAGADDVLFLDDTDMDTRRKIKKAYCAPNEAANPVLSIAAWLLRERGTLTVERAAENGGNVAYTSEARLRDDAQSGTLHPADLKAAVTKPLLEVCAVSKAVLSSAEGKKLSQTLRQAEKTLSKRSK

[8] = target: T4, Tyrosyl-tRNA synthetase, putative (Trypanosoma cruzi (strain CL Brener)); experiment: Trypanosoma cruzi tyrosyl tRNA synthetase (TcYRS) SOP; assay type: functional; settings: 30 µM
[9] = target: Chromo domain-containing protein 1 (Saccharomyces cerevisiae (strain ATCC 204508 / S288c) (Baker's yeast)) (UniProt P32657); experiment: ScCHD-1 Enzyme Inhibition Assay; assay type: functional; settings: 30 µM; further: in the data most compounds retested in dose-response had high values
Sequence of Chromo domain-containing protein 1 (Saccharomyces cerevisiae (strain ATCC 204508 / S288c) (Baker's yeast)) (P32657 whole entry, the tested form may be a part): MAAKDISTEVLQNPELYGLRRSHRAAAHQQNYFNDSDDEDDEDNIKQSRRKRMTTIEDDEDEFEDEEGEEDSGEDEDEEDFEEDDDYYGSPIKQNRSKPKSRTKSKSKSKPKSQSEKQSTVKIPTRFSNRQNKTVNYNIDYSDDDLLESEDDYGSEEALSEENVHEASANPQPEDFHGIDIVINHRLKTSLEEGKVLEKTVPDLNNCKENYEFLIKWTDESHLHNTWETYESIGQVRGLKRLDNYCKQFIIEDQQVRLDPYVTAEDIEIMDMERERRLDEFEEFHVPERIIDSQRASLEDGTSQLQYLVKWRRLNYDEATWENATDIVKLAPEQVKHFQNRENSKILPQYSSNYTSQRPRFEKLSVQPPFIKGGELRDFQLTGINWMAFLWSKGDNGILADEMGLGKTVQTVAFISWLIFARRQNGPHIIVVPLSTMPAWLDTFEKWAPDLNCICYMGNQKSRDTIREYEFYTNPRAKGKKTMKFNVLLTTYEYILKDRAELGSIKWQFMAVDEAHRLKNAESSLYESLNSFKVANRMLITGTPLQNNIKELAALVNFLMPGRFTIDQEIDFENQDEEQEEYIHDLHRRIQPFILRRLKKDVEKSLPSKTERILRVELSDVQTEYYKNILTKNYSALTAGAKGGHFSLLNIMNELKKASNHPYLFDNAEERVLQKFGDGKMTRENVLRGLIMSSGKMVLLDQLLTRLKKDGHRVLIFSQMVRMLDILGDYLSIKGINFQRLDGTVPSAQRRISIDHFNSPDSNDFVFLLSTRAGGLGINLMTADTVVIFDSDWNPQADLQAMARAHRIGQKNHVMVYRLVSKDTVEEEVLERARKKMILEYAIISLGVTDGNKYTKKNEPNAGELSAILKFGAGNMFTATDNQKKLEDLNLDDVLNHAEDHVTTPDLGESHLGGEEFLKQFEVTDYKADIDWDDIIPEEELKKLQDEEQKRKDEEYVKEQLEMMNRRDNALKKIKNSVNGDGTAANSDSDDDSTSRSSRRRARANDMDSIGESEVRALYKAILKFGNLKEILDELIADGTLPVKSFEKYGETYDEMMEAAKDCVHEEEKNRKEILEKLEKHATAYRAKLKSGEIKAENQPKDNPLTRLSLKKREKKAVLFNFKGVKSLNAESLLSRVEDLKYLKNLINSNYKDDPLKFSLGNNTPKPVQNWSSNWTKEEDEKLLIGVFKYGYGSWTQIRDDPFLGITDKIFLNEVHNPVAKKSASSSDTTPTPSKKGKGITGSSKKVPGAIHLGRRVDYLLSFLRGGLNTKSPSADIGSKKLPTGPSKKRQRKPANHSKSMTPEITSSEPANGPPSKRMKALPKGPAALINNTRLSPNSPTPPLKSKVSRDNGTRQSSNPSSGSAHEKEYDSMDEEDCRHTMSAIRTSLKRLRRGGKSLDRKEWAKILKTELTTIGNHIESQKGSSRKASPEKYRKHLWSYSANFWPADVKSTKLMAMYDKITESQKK

Sequence of Protein translocase subunit SecA (Escherichia coli (strain K12)) (P10408 whole entry): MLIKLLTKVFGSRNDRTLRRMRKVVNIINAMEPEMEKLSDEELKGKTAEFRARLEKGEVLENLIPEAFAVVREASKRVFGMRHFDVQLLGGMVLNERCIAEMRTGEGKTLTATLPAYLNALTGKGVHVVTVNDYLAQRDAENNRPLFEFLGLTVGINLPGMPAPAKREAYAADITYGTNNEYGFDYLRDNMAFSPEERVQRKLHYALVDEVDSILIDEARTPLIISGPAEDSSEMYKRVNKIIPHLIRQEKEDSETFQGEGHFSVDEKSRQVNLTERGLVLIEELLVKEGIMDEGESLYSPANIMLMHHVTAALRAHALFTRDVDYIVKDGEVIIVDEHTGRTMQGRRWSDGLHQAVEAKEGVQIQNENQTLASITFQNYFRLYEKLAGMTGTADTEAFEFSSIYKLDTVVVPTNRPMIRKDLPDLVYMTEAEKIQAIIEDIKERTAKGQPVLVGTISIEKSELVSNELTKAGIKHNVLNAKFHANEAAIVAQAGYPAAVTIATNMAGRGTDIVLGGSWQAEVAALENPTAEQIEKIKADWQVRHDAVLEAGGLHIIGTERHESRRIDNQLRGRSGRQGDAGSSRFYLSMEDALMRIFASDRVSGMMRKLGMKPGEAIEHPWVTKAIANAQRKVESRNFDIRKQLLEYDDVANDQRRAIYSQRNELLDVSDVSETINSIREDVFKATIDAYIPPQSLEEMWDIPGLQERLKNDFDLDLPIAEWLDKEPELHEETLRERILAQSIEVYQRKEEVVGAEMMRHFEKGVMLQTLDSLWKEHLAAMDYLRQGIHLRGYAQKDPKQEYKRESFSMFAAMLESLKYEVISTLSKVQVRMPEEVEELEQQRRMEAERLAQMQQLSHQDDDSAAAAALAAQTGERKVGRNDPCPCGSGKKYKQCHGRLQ

Compound | Percent Effect [1] | Percent Effect [2] | Percent Effect [3] | Percent Effect [4] | Percent Effect (Trypanosoma cruzi) | Percent Effect [5] | Percent Effect [6] | Percent Effect (Homo sapiens) | Percent Effect [7] | Percent Effect [8] | Percent Effect [9]
O=C(Nc1cc(C(F)(F)F)c[nH]c1=O)N1CCCSCC1 | -5.05% | 7.79% | 1.88% | 4.65% | -3.37% | 2.85% | 6.08% | 20.5% | 6.8% | 12.2% | -1.96%
Cc1ccccc1[C@@H]1CN(C(=O)c2ccc3[nH]nnc3c2)C[C@H]1C(=O)O | -4.25% | -11% | 4.06% | 1.72% | -5.75% | 0.399% | 8.65% | 2.78% | 3.12% | 3.7% | 2.93%
Cn1nc2c(cc1=O)CN(CC(=O)Nc1ccc(Cl)cn1)CC2 | -3.42% | 18.1% | -417% | 5.46% | -0.291% | -1.32% | 12.3% | -2.31% | -2.1% | -5.13% | -1.83%
Cc1ccc(C)c(OC2CCN(C(=O)c3ccc(C)[nH]c3=O)CC2)c1 | -3.58% | 15.8% | -5.18% | 6.14% | 8.84% | 1.53% | 10.9% | 11.6% | 5.39% | 12.2% | -11.4%
Cc1nn(C)c(C)c1CC(=O)N1CCC(Nc2cccnn2)CC1 | -5.77% | -13.2% | -1.31% | -4.49% | 9.59% | -1.92% | 5.85% | 9.42% | 5.39% | 9.76% | -11.7%
CSCC(=O)N1CCC2(CC1)c1ccccc1CC2O (stereo not given) | -1.39% | 18.2% | 10.7% | 2.45% | 2.26% | -4.14% | 18.5% | 5.92% | 5.38% | 11.1% | -3.92%
COC(=O)C(NC(=O)C(C)C)c1cc(F)ccc1F (stereo not given) | -3.03% | 10.4% | 3.19% | 15.7% | -2.43% | 7.12% | 3.38% | 22.8% | 2.91% | 9.76% | -4.93%
c1ncc(Nc2nccc(C3CCCCN3CC3CCCCC3)n2)cn1 (stereo not given) | -4.71% | 13.3% | 10.8% | -4.81% | -0.591% | 3.5% | 10.5% | 21.9% | 2.13% | 11.5% | -6.48%
CCN(CC)S(=O)(=O)N1CCCC(c2ccc(C(=O)O)cc2)C1 (stereo not given) | -1.63% | -2.7% | 0.184% | 8.84% | -4.44% | -4.76% | 0.69% | -0.683% | 2.65% | 0% | -0.737%
Cc1ccc(CNC(=O)CN2CCN(CC(O)c3ccco3)CC2)cc1 (stereo not given) | -2.27% | 20.8% | -4.52% | -0.747% | 0.0986% | -1.94% | 9.4% | 7.63% | 4.23% | 24.4% | -10.3%
COc1ccccc1OCC(=O)NCC(O)(c1ccccc1)C1CC1 (stereo not given) | -4.08% | 13.7% | -8.54% | 17% | 2.74% | 0.909% | 14% | 7.48% | 8.6% | 15% | -5.98%
CN(CC(=O)N1CCCC1Cn1cccn1)C1CC1 (stereo not given) | -4.84% | 10.1% | -1.88% | 13.2% | 1.04% | 0% | -0.0819% | 3.19% | 1.48% | 8.86% | -3.87%
CS(=O)(=O)CCC(=O)NC1(c2cccc(Br)c2)CC1 | -2.11% | 13.5% | -4.94% | 18.2% | 6.37% | 1.43% | 15% | -3.85% | 3.7% | 12.2% | -3.61%
CN(C)c1nc2c(c(=O)[nH]1)CCN(C(=O)c1cccc3nccnc13)C2 | 1.03% | 18.2% | -1.68% | 4.82% | 1.87% | -33.1% | 19.1% | 29.3% | 8.6% | 16.1% | -3.03%
COc1ncccc1CN1CCn2c(Cn3cncn3)cnc2C1 | -1.73% | 18.7% | 0.535% | -13.2% | -2.76% | 2.1% | 8.19% | -1.48% | 0% | 6.41% | -3.83%
Cc1cnc(CN(C)C2CCN(CCc3ccccn3)CC2)cn1 | -1.96% | 13.5% | -8.24% | -5.72% | 5.48% | -3.88% | 14.5% | 13.7% | 7.92% | 15.8% | -6.34%
C=C1c2ccccc2C(=O)N1CCC(=O)N1CCNC(=O)C1 | -2.89% | 15.8% | -1.19% | 3.39% | -2.07% | 6.51% | 29.6% | -7.94% | 6.37% | 17.1% | -3.42%
CC(C)Cc1noc(CN2CCN(CCO)CC2)n1 | -0.954% | 10.5% | 1.51% | -0.0672% | -2.07% | 0.766% | 12% | 11.2% | 3.43% | 9.76% | -8.48%
CC(C)c1nc(C2CCCN2CCc2ccncc2)no1 (stereo not given) | -3.81% | 0% | 6.93% | -0.839% | -2.25% | -0.356% | 13% | 27% | 2.91% | -4.88% | -0.507%
O=C(NCc1ccncc1)N(Cc1ccccc1F)C1CC1 | -6.03% | 18.7% | -7.25% | 29.6% | 10.2% | 51% | 17.1% | 5.89% | 2.73% | 16.1% | -6.63%

Reference: ChEMBL document CHEMBL3988442, “University of Dundee, Small-Polar-MMV Screening Library” (2021)
